Measurements: PubChem BioAssay
Activity calls are given as the source filed them.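 The calls were made as follows, unless noted: active = NADPH fluorescence slope more negative than the mean of all samples by about 3 SD, 99.7% confidence; inactive = the rest.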

The compounds below were run against Voltage-gated potassium channel subunit beta-2 (Rattus norvegicus) (UniProt P62483) (assay: KvBeta positive modulators, primary screen, biochemical, NADPH fluorescence (AID 623;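 also: fluorescence intensity change per second fitted from 20 to 320 s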)). Details: Recombinant KvBeta, NADPH fluorescence decrease slope, 10 min; at 10 µM; hits give low values.
Sequence of Voltage-gated potassium channel subunit beta-2 (Rattus norvegicus) (P62483 whole entry, looked up): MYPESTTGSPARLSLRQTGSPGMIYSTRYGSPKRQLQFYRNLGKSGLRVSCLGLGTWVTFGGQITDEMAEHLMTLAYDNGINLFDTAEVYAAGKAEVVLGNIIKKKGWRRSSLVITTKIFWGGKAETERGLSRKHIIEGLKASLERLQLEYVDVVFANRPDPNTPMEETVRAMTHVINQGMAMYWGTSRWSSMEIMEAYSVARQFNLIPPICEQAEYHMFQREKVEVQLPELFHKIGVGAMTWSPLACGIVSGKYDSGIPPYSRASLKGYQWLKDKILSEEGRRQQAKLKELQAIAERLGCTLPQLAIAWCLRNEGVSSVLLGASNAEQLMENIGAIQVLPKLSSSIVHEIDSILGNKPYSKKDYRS

NADPH fluorescence slope, inactive:
CCCNC(=O)NC1C(NC(=O)NCCC)N(C)C(=O)N1C (stereo not given) 2.5e-05, COc1ccccc1NC(=O)C(C)NS(=O)(=O)c1ccc(F)cc1 (stereo not given) -3.4e-05, Cc1oc(-c2ccccc2F)nc1CS(=O)(=O)CC(=O)N1CCN(Cc2ccccc2)CC1 -4.4e-05, CCCOC(=O)c1[nH]c2c(c1C)C(=O)CC(c1ccc(OC)c(OC)c1)C2 (stereo not given) 8.6e-06, N#Cc1c(-c2ccccc2)nc(N2CCCCCC2)[nH]c1=O -1.5e-05, CCOc1ccc(-n2cc(C(=O)N3CCN(C)CC3)c3cc(OC)c(OC)cc3c2=O)cc1 1.6e-05, Cc1ccc(CCNC(=O)C2CCCN(S(=O)(=O)c3cnc[nH]3)C2)cc1 (stereo not given) -1.4e-06, Cc1cnc(C(=O)Nc2nnc(C(C)C)s2)cn1 -3.3e-05, COc1ccccc1NC(=O)Cn1nnc(-c2ccccc2NC(=O)c2ccco2)n1 -1.3e-05, O=C1CCc2cc(S(=O)(=O)N3CCC(C(=O)NCc4ccccn4)CC3)ccc2N1 1.3e-05, COc1ccc(OCCSc2nc3ccccc3n2CC(=O)O)cc1 -5.2e-05, Cc1cccc(C(OC(=O)c2ccco2)C(=O)NCc2ccccc2)n1 (stereo not given) -1.3e-05, CCCCN(CC)CCNC(=O)c1cc2c(C)nc3ccccc3c2o1 -3.2e-05, O=C(NC1CCCC1)C(c1ccco1)N(Cc1ccccc1)C(=O)c1csnn1 (stereo not given) -3.8e-05, CC(C)(C)NC(=O)NC(=O)COc1ccccc1C#N 8.6e-06, COc1cccc2cc(C(=O)C3=C(O)C(=O)N(CCCN4CCOCC4)C3c3ccncc3)oc12 (stereo not given) -7.1e-05, CCOC(=O)N1CCN(c2cc(=O)n(-c3ccccc3Cl)c(=O)[nH]2)CC1 -4.3e-05, Cn1nnnc1SCC(=O)N1CCN(c2cccc(Cl)c2)CC1 -2.9e-06, CCOc1ccccc1OCC(=O)NCc1ccco1 -4.3e-05, CCN1C(=O)C(C(=O)Nc2ccc(OC)cc2)C2CC1(C)Oc1ccccc12 (stereo not given) -5.8e-05, O=C(Nc1ccc(Cl)cn1)c1cccnc1 1.1e-05, CCOC(=O)CSc1nc2c(c(-c3ccc(C)o3)c1C#N)CCCC2 -9.4e-05, CCn1c(Cc2ccccc2)nnc1SCC(=O)Nc1cc(C)on1 -3.3e-05, Cn1c(=O)[nH]c(=O)c2[nH]c(NCCCN3CCOCC3)nc21 -1.9e-05, CC1CCN(Cc2nc3c(c(=O)n(C)c(=O)n3C)n2Cc2cccc3ccccc23)CC1 -2.4e-05, Fc1cccc2sc(N3CCOCC3)nc12 -3.9e-05, Cc1cc(NC(=O)CSc2nc3c(c(=O)n2Cc2ccccc2)SC(C)C3)no1 (stereo not given) -6.8e-05, Clc1ccc(CSc2nnc(Cn3cnc4ccccc43)o2)cc1 -1.4e-05, O=C1c2ccccc2NC2CCCCCN12 (stereo not given) 2.2e-05, CCOc1ccc(-c2cc(C(=O)N3CCN(c4ccccn4)CC3)c3ccccc3n2)cc1 -6.7e-06, COc1ccc(Cn2nnnc2C(c2cccs2)N2CCOCC2)cc1 (stereo not given) 1.2e-06, CN1C(=O)CC(N2CCC(C(N)=O)(N3CCCCC3)CC2)C1=O (stereo not given) -4.9e-05, CC1CCCN(C(=O)c2cc3c(-c4ccc(Cl)cc4)nn(C)c3s2)C1 (stereo not given) -5.2e-06, CCN1CCN(Cc2nc3c(c(=O)[nH]c(=O)n3C)n2Cc2ccccc2Cl)CC1 -3.1e-05, CS(=O)(=O)c1ccc2nc(NC(=O)C3C4C=CC(C4)C3C(=O)O)sc2c1 (stereo not given) 1e-05, NC(=O)c1c(NC(=O)CN2CCCC2)sc2c1CCCC2 -1.9e-05, CCOc1ccc(C(=O)CN2CCN(S(=O)(=O)c3ccc(OC)cc3)CC2)cc1 -4.7e-05, O=C1NC(=O)C(CC(=O)N(Cc2ccco2)C2(C(=O)NC3CCCC3)CCCCC2)N1 (stereo not given) -3.9e-05, COCCn1c(SCC(=O)Nc2cccc(OC)c2)nnc1-c1ccc(Cl)cc1 -2.9e-05, CN(C)c1nc(Oc2ccc(=O)n(C)n2)nc(N2CCOCC2)n1 1.5e-05

Each compound was assayed against Alpha-2C adrenergic receptor (Homo sapiens) (UniProt P18825) (assay: modulators of alpha2C/GIRK thallium flux, primary screen, cell-based, HEK293 alpha2C/GIRK1/2 (AID 624;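 active = fluorescence slope after compound addition differing from the mean of all screened samples at 99.7% confidence, in either direction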;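 also: slope of fluorescence ratio to pre-addition baseline per second over 15 to 24 s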)). Details: thallium flux BTC fluorescence, at 10 µM, actives lie on both sides.
Sequence of Alpha-2C adrenergic receptor (Homo sapiens) (P18825 whole entry, looked up): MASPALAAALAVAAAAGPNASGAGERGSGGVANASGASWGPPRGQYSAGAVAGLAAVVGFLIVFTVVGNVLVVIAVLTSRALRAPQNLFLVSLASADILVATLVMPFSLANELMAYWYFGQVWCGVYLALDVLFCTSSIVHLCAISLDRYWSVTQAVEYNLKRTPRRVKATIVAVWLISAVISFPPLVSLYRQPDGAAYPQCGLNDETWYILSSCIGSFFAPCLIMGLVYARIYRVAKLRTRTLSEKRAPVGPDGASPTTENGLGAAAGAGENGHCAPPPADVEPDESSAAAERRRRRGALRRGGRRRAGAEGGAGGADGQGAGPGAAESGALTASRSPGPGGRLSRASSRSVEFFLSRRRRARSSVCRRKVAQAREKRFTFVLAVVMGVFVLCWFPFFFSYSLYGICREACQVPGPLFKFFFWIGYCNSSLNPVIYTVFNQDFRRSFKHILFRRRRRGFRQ

slope, inactive:
CCCNC(=O)NC1C(NC(=O)NCCC)N(C)C(=O)N1C (stereo not given) 0.00546, COc1ccccc1NC(=O)C(C)NS(=O)(=O)c1ccc(F)cc1 (stereo not given) 0.00634, Cc1oc(-c2ccccc2F)nc1CS(=O)(=O)CC(=O)N1CCN(Cc2ccccc2)CC1 0.00602, CCCOC(=O)c1[nH]c2c(c1C)C(=O)CC(c1ccc(OC)c(OC)c1)C2 (stereo not given) 0.00378, N#Cc1c(-c2ccccc2)nc(N2CCCCCC2)[nH]c1=O 0.0048, CCOc1ccc(-n2cc(C(=O)N3CCN(C)CC3)c3cc(OC)c(OC)cc3c2=O)cc1 0.007, Cc1ccc(CCNC(=O)C2CCCN(S(=O)(=O)c3cnc[nH]3)C2)cc1 (stereo not given) 0.00614, Cc1cnc(C(=O)Nc2nnc(C(C)C)s2)cn1 0.00641, COc1ccccc1NC(=O)Cn1nnc(-c2ccccc2NC(=O)c2ccco2)n1 0.00705, O=C1CCc2cc(S(=O)(=O)N3CCC(C(=O)NCc4ccccn4)CC3)ccc2N1 0.00666, COc1ccc(OCCSc2nc3ccccc3n2CC(=O)O)cc1 0.00591, Cc1cccc(C(OC(=O)c2ccco2)C(=O)NCc2ccccc2)n1 (stereo not given) 0.00475, CCCCN(CC)CCNC(=O)c1cc2c(C)nc3ccccc3c2o1 0.00664, O=C(NC1CCCC1)C(c1ccco1)N(Cc1ccccc1)C(=O)c1csnn1 (stereo not given) 0.006, CC(C)(C)NC(=O)NC(=O)COc1ccccc1C#N 0.0068, COc1cccc2cc(C(=O)C3=C(O)C(=O)N(CCCN4CCOCC4)C3c3ccncc3)oc12 (stereo not given) 0.00372, CCOC(=O)N1CCN(c2cc(=O)n(-c3ccccc3Cl)c(=O)[nH]2)CC1 0.00703, Cn1nnnc1SCC(=O)N1CCN(c2cccc(Cl)c2)CC1 0.00492, CCOc1ccccc1OCC(=O)NCc1ccco1 0.00437, CCN1C(=O)C(C(=O)Nc2ccc(OC)cc2)C2CC1(C)Oc1ccccc12 (stereo not given) 0.0052, O=C(Nc1ccc(Cl)cn1)c1cccnc1 0.00527, CCOC(=O)CSc1nc2c(c(-c3ccc(C)o3)c1C#N)CCCC2 0.00861, CCn1c(Cc2ccccc2)nnc1SCC(=O)Nc1cc(C)on1 0.0074, Cn1c(=O)[nH]c(=O)c2[nH]c(NCCCN3CCOCC3)nc21 0.00608, CC1CCN(Cc2nc3c(c(=O)n(C)c(=O)n3C)n2Cc2cccc3ccccc23)CC1 0.00536, Fc1cccc2sc(N3CCOCC3)nc12 0.00353, Cc1cc(NC(=O)CSc2nc3c(c(=O)n2Cc2ccccc2)SC(C)C3)no1 (stereo not given) 0.00456, Clc1ccc(CSc2nnc(Cn3cnc4ccccc43)o2)cc1 0.00613, O=C1c2ccccc2NC2CCCCCN12 (stereo not given) 0.0068, CCOc1ccc(-c2cc(C(=O)N3CCN(c4ccccn4)CC3)c3ccccc3n2)cc1 0.00673, COc1ccc(Cn2nnnc2C(c2cccs2)N2CCOCC2)cc1 (stereo not given) 0.00389, CN1C(=O)CC(N2CCC(C(N)=O)(N3CCCCC3)CC2)C1=O (stereo not given) 0.00424, CC1CCCN(C(=O)c2cc3c(-c4ccc(Cl)cc4)nn(C)c3s2)C1 (stereo not given) 0.00725, CCN1CCN(Cc2nc3c(c(=O)[nH]c(=O)n3C)n2Cc2ccccc2Cl)CC1 0.00512, CS(=O)(=O)c1ccc2nc(NC(=O)C3C4C=CC(C4)C3C(=O)O)sc2c1 (stereo not given) 0.00376, NC(=O)c1c(NC(=O)CN2CCCC2)sc2c1CCCC2 0.00312, CCOc1ccc(C(=O)CN2CCN(S(=O)(=O)c3ccc(OC)cc3)CC2)cc1 0.00338, O=C1NC(=O)C(CC(=O)N(Cc2ccco2)C2(C(=O)NC3CCCC3)CCCCC2)N1 (stereo not given) 0.00746, COCCn1c(SCC(=O)Nc2cccc(OC)c2)nnc1-c1ccc(Cl)cc1 0.00322, CN(C)c1nc(Oc2ccc(=O)n(C)n2)nc(N2CCOCC2)n1 0.00286
